Measured values published in PubChem BioAssay.
Values without a mark were called inactive. Active and inactive are the calls of the source.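 Rule for the calls: active = inhibition above 50%; inactive = the rest.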

Assay: HepG2 cytotoxicity, primary screen, cytotoxicity control for P. falciparum antimalarial project, cell-based, ATP luminescence (AID 2303);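 note: 0% = DMSO wells and 100% = digitonin-killed cells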
Conditions: HepG2 viability, 24-48 h, at 10 µM, stronger effect = higher value

| SMILES | inhibition |
| --- | --- |
| O=C(Nc1ccccc1)Nc1cccc(-c2nn3c(OCCN4CCCC4)cccc3c2-c2ccncc2)c1 | 30% |
| N#Cc1ccc(C(=O)Nc2cc(-c3cccc(O)c3)cc3[nH]ncc23)cc1 | 15% |
| O=C(NCCCCN1CCC(c2ccc3c(c2OCCCO)CCCC3)CC1)c1ccc(-c2ccc(C(F)(F)F)cc2)c(CO)c1 | 66% (active) |
| Cc1nc(Nc2ccc(F)cc2)nc(N2CCc3ccccc3[C@@H]2C)c1C | 12% |
| Cc1ccccc1Oc1ccc(Nc2ccnc(Nc3cccc(C(N)=O)c3)n2)cc1C(F)(F)F | 9% |
| COc1ccc(CN2CCN(CC(=O)Nc3cc(Cl)ccc3-n3cncn3)CC2)cc1F | 0% |
| O=C(CN1C(=O)CC1S(=O)(=O)Cc1ccco1)NCCCCCCc1ccc(F)cc1 (centres undefined) | -2% |
| NS(=O)(=O)c1cccc(N=Cc2c(O)[nH]c3ccc(S(=O)(=O)Cc4c(Cl)cccc4Cl)cc23)c1 | 1% |
| Cn1cccc1C(=O)Nc1cccc(-c2nn3ccccc3c2-c2ccnc(Nc3ccc4c(c3)OCCO4)n2)c1 | 12% |
| c1ccc2sc(-c3csc(Nc4ccncc4)n3)nc2c1 | -4% |
| CCN(CC)CCNC(=O)c1ccc(Nc2ncc([N+](=O)[O-])c(Nc3ccccc3OC)n2)cc1 | 59% (active) |
| CC(=O)Nc1ccc(Nc2ncc([N+](=O)[O-])c(Nc3ccccc3C(N)=O)n2)cc1 | 42% |
| O=C(Nc1ccc(OC2CCN(CC3CC3)CC2)c(Cl)c1)c1ccc2ncccc2c1 | 19% |
| CC(Sc1n[nH]c(-c2ccccc2Br)n1)C(=O)Nc1ccc(F)cc1 (centres undefined) | -7% |
| CC(CC1CCCCC1)NCc1ccccc1OCCC(=O)N1CCCC1C(N)=O (centres undefined) | 5% |
| CCS(=O)(=O)c1ccc(OC)c(Nc2nccc(-c3c(-c4cccc(NC(=O)c5c(F)cccc5F)c4)nn4ncccc34)n2)c1 | 27% |
| Cc1cc(OCCCN2CCCC2)ccc1NC(=O)COc1ccc(Cl)cc1C(=O)c1cc(C#N)cc(C(F)(F)F)c1 | 18% |
| O=C(NNC(=O)c1ccc(CN2CCC(c3nc4ccccc4[nH]3)CC2)cc1)Nc1ccc(Oc2ccccc2)cc1 | -2% |
| S=C(Nc1ccc(Cl)cc1)Nc1ccc(Nc2ccccc2)cc1 | 14% |
| COc1cc(Nc2nccc(-c3c(-c4cccc(NC(=O)c5c(F)cccc5F)c4)nn4ncccc34)n2)cc(OC)c1OC | 96% (active) |
| O=C(O)c1ccc(-c2cnc3ccc(NC4CCC(O)CC4)nn23)cc1 (centres undefined) | 9% |
| Cc1ccc(-n2c(C)cc(C(=O)CN3C(=O)NC(Cc4ccccc4)C3=O)c2C)cc1 (centres undefined) | -11% |
| CCn1c(-c2nonc2N)nc2c(-c3cc4ccccc4s3)ncc(C(=O)N3CCC(N)C3)c21 (centres undefined) | 99% (active) |
| C[C@H]1CN(Cc2ccc(-c3cccc(CNC(=O)c4cccc(C(=O)c5ccc(Cl)c(Cl)c5)c4)c3)s2)CCN1 | 3% |
| COc1ccc(N=C(N)Nc2ccccc2)nc1Cc1ccccc1 | 17% |
| Cc1[nH]nc2ccc(-c3cc(OC[C@@H](N)Cc4ccccc4)cnc3-c3cc4ccccc4s3)cc12 | 41% |
| C=CC(C)C1OC(=O)c2cc(OC)cc(OC)c21 (centres undefined) | 100% (active) |
| CCNC(=O)Nc1ccc(N(C)c2ccnc(Nc3ccc(CS(C)(=O)=O)cc3)n2)cc1 | -5% |
| CCN(CC)CCNC(=O)c1ccc(N=Cc2c(O)[nH]c3ccc(S(=O)(=O)Cc4c(Cl)cccc4Cl)cc23)cc1 | 25% |
